Rows were chosen to be rich in hits. Some 1.3% of all compounds tested hit in one or more screens of this group.
TRPML1 agonist: human mucolipin-1 channel agonism; activation, % (no concentration beside the values); TRPML1-expressing cells, Ca2+ dye fluorescence, FDSS; AID 624414; Q9GZU1; 410,000 compounds, 0.12% hits; in the data active = activation above about 50%; inconclusive = mostly about 30% to 49%; note: 0% is about no effect
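Calcium fluorescence on an FDSS kinetic reader gave the read-out. Tet-induced TRPML1-DL cells were plated overnight, dye-loaded (Ca8 with quencher, 45-90 min, room temperature, dark), then read 110 s after compound addition, and again 110 s after 4uM final 54-4 (EC80).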
TRPV1 agonist: agonists of human vanilloid receptor 1 (TRPV1); AID 540275; 320,000 compounds, 0.19% hits; activation, % at 8.33 µM; TRPV1-expressing cells, Fluo-8 calcium influx, agonist mode; in the data active = activation above about 80%; inconclusive = between about 30% and that limit; note: 0% is about no effect
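Fluo-8 calcium influx in TRPV1-expressing cells, kinetic read (ex 480/em 520 nm). Compound added and read 3 min for agonist activity, followed by capsaicin at EC20 final and 2 min further read for enhancement.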
hERG WT inh: KCNH2 (human, wildtype) channel inhibition; 340,000 compounds, 0.37% hits; U2OS, BacMam KCNH2, thallium flux FluxOr; active compounds read low; Q12809; activity change, % at 1.84 µM; AID 720551;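 active = maximum activity change below -70%; inconclusive = maximum activity change between -70% and -50%; inactive = maximum activity change above -50%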; note: % is set by controls: 0 for no effect and ±100 for the full control effect
Target sequence (Q12809 whole entry, looked up): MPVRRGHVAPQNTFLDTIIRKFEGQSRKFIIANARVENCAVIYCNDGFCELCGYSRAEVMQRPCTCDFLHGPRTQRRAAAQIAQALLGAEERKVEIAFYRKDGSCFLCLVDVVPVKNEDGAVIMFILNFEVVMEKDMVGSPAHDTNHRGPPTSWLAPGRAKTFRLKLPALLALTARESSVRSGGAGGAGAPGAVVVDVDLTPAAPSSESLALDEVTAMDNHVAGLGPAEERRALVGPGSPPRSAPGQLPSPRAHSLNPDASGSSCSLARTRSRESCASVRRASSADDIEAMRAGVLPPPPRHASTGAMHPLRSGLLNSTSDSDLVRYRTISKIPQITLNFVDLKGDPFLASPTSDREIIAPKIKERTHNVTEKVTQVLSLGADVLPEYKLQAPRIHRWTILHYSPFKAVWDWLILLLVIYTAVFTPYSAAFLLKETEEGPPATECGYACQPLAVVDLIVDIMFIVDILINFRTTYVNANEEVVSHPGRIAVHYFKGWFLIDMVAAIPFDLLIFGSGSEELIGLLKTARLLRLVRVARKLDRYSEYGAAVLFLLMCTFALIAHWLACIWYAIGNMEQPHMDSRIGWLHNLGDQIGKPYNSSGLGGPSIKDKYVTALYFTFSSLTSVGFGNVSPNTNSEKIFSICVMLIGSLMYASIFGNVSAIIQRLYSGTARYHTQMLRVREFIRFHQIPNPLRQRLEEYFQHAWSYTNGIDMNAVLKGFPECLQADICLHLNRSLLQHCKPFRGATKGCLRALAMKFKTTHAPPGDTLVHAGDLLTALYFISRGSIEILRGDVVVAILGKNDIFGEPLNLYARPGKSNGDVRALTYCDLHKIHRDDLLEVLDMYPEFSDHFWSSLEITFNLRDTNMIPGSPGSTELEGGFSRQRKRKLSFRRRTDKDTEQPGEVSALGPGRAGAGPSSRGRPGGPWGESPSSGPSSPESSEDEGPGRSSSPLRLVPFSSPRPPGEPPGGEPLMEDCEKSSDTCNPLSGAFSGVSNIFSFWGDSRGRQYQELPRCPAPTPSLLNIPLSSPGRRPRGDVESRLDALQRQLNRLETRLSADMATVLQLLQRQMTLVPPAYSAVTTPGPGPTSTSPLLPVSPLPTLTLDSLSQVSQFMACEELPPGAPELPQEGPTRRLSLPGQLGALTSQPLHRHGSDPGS
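U2OS cells transduced with wild-type KCNH2 virus are loaded with FluxOr dye for 45 min, and thallium flux is measured in kinetic reads before and after stimulation buffer. Rate constants are normalized to DMSO controls.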
TRPV1 potentiator: enhances activation of the human vanilloid receptor TRPV1 | Q8NER1 | TRPV1-expressing cells, Fluo-8 calcium influx, capsaicin EC20 potentiation | potentiation, % at 8.33 µM | 320,000 compounds, 0.02% hits | AID 540277; in the data active = potentiation above about 80%; inconclusive = between about 30% and that limit; note: 0% is about no effect
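Cells expressing TRPV1 were dye-loaded with Fluo-8 and read kinetically: 10 s baseline, 3 min after compound (agonist portion), then 2 min after EC20 capsaicin (allosteric enhancer portion). Calcium-bound dye fluorescence at 480/520 nm.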
KCNH2 3.1 inh: inhibitors of human KCNH2 3.1 potassium channel isoform; U2OS KCNH2 3.1, thallium flux FluxOr; active compounds read low; activity change, % (tested at about 1.8 µM); 340,000 compounds, 0.95% hits; AID 720553;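 active = maximum activity change below -70%; inconclusive = maximum activity change from -70% to -50%; inactive = maximum activity change above -50%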;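 note: thallium influx rate constant from kinetic fluorescence after stimulation buffer; % is set by controls: 0 for no effect and ±100 for the full control effect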
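Channel expression came from 3.1 mutant virus (1.77 x 10^8 /mL) applied to suspended U2OS cells for 4 h. Flux was tracked with FluxOr dye plus Red40 quencher, and kinetic rate constants normalized to controls.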
TRPML1 blocker: inhibitors of human TRPML1 channel. Q9GZU1. TRPML1-inducible cells, Ca2+ dye fluorescence, FDSS; active compounds read low; inhibition of EC80 agonist-evoked calcium signal. activity change, negative = inhibition, % (concentration not given with the values). 390,000 compounds, 0.02% hits. AID 624415; in the data active = activity change below about -50%; inconclusive = between about -30% and that limit;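 note: stimulus is agonist 54-4 at its EC80 concentration; % is set by controls: 0 for no effect and ±100 for the full control effect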
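Calcium fluorescence in TRPML1-DL cells induced overnight with Tet: a 110 s read after compound pin addition, then a 110 s antagonist read after challenge with 54-4 at 4 uM final (EC80).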
* = called active by the depositor; u = inconclusive; x = not tested or not shown.

SMILES | TRPML1 agonist | TRPV1 agonist | hERG WT inh | TRPV1 potentiator | KCNH2 3.1 inh | TRPML1 blocker
CC(C)CCNC(=O)C12CN(Cc3ccccc3)CC1C(c1ccc([N+](=O)[O-])cc1)=NO2 (configuration not stated) | -0.1 | 3.2 | -46.2 | -4.7 | -106.8* | 15.4
Nc1ccc2nc(CCc3ccccc3)[nH]c2c1 | -0.6 | 24.4 | 12.3 | -7.2 | 6.4 | 0.7
Cc1cc2c(cc1NS(=O)(=O)c1cccc(C#N)c1)n(C)c(=O)c(=O)n2C | 0.9 | x | x | x | x | 5.7
Cc1ccc(Nc2nc(Cl)nc(NC3CCCCC3)n2)cc1 | 5.3 | 2.4 | 0.9 | -8.3 | -93.1* | 14.4
CSc1ncc(C(=O)Nc2ccc(C)c(Cl)c2)c(-c2ccccc2)n1 | 2.1 | x | x | x | x | 17.6
COCCCNCCC(CCC(C)C)c1ccc2c(c1)OCO2 (configuration not stated) | 0.4 | 14.0 | u | -14.0 | u | -3.8
Cc1nc(-c2nc(-c3c(C(=O)NNC(=O)Nc4ccccc4)noc3C)cs2)cs1 | 2.1 | x | -77.3* | x | -93.8* | -10.4
C[C@H](CO)N1C[C@H](C)[C@@H](CN(C)S(=O)(=O)c2cccs2)Oc2ccc(NC(=O)NC3CCCCC3)cc2C1=O | -0.3 | x | 24.7 | x | -18.4 | 2.9
COc1ccccc1NC(=O)c1ccccc1N(Cc1ccccc1)S(C)(=O)=O | x | 3.3 | -214.7* | -15.3 | 14.2 | x
COc1cccc(CN2CC(C(=O)NCCCc3ccc(C)cc3)CCC2=O)c1 (configuration not stated) | 1.2 | 20.3 | 7.1 | -13.8 | -86.0* | 15.7
Cn1nc(-c2ccc(F)cc2)nc2c(=O)n(C)c(=O)nc1-2 | -0.2 | x | x | x | x | x
Cc1cc(C)c(S(=O)(=O)/N=C2/C=C(SCC(=O)O)C(=O)c3ccccc32)cc1C | -0.4 | -4.1 | 4.6 | 26.0 | -117.2* | 18.4
COc1ccc(CCNC(=O)COc2ccc(S(=O)(=O)NC(C)C)cc2Cl)cc1OC | 0.2 | -0.5 | x | -12.7 | -11.0 | -60.6*
CCc1ccc(C(=O)CSc2nc(-c3ccccc3)nc3c2CCCC3)cc1 | 1.0 | x | x | x | x | -0.8
CC(C)CC(=NNC(=O)c1ccncc1)c1cc(Cl)ccc1O | 70.5* | x | -15.4 | x | -11.7 | 7.4
CCCNC(=O)c1ccc(N2CCC3(CC2)CC(c2ccccc2)=NO3)c(NC(=O)c2ccco2)c1 | 0.0 | 0.7 | u | -7.1 | -47.1 | 3.2
N=C1N(c2ccccc2)C(=S)C(=Nc2ccccc2)N1c1ccccc1 | 3.2 | x | -70.7* | x | -18.3 | -16.7
CC(C)Oc1ccc(NC(=O)c2ccncc2)cc1 | 0.5 | 85.8* | -9.0 | -19.3 | -3.6 | -9.8
O=C(O)c1cccc(NS(=O)(=O)c2ccc(Oc3ccc(S(=O)(=O)Nc4cccc(C(=O)O)c4)cc3)cc2)c1 | -1.0 | x | -144.2* | x | 1.3 | 4.5
Cc1ccccc1OCCN1CCC(Cc2ccccc2)CC1 | 0.5 | 6.7 | -9.4 | 2.3 | -0.4 | -7.9
Cn1c(-[n+]2c(-c3ccccc3)cc(-c3ccccc3)cc2-c2ccccc2)nc2c([N+](=O)[O-])cccc21 | 3.5 | u | -6.5 | 9.8 | -19.0 | 16.3
CCCN1C(=O)C2(c3ccccc31)c1c(oc3ccc(C)cc3c1=O)C(=O)N2CCOC (configuration not stated) | -0.8 | x | x | x | x | 14.5
Cc1cc2oc(C(=O)Nc3cccnc3)c(C)c2cc1C | -0.3 | 85.0* | -25.7 | 0.2 | 15.0 | 13.6
Cc1ccccc1OCC(=O)OCc1cc(=O)n2nc(C3CCCCC3)sc2n1 | 0.9 | x | x | x | x | -8.0
CC(C)(C)c1cc(CCC(=O)NCc2ccncc2)cc(C(C)(C)C)c1O | -0.4 | 91.3* | -1.8 | -12.4 | 15.4 | -4.1
SMILES | TRPML1 agonist | TRPV1 agonist | hERG WT inh | TRPV1 potentiator | KCNH2 3.1 inh | TRPML1 blocker
Cc1ccc(N2CCN(CC(O)COc3ccc([N+](=O)[O-])cc3)CC2)cc1 (configuration not stated) | -0.2 | 0.3 | -88.0* | 6.7 | -88.6* | 8.7
Brc1ccc2ncnc(NCc3ccco3)c2c1 | 0.0 | 0.1 | -2.2 | 14.2 | -2.0 | 11.5
CCOc1cc(CNCCc2ccc(S(N)(=O)=O)cc2)ccc1OCc1ccccc1 | 1.6 | 16.8 | 58.6 | -8.0 | x | 24.6
COc1ccc(-c2cc3c(=O)n(CC(=O)NCCCN4CCC(Cc5ccccc5)CC4)ncn3n2)cc1 | -0.1 | 6.2 | -111.0* | 10.5 | -71.3* | 4.4
CC(C)(C)c1ccc(/C=C/C(=O)Nc2nncs2)cc1 | 1.8 | u | 13.5 | -10.8 | -82.7* | -0.5
Clc1cccc(Cl)c1C1Nc2cccc3cccc(c23)N1 | -0.6 | 18.3 | -5.7 | -0.9 | -96.6* | 6.3
CC(C)CC(=O)Nc1ccc(C(=O)CN2C(=O)NC3(CCOc4ccccc43)C2=O)cc1 (configuration not stated) | 0.1 | u | 7.2 | -17.5 | 10.5 | -4.0
Cc1csc(SCC(=O)c2c(N)n(CC(C)C)c(=O)n(C)c2=O)n1 | -0.6 | 3.6 | -325.2* | 1.9 | -9.0 | -2.0
COC(=O)c1[nH]c2ccc(C)cc2c1NC(=O)CN1CCCC(C)(C)C1 | -0.2 | 89.0* | 2.1 | -12.1 | -2.2 | 33.2
O=C(COc1ncnc2ccc(Br)cc12)Nc1ccc(N2CCOCC2)cc1 | -0.1 | 0.6 | 3.6 | -2.1 | -2.3 | 0.9
CCN(CC)CCCNC(=O)C1CCC(CNS(=O)(=O)c2c(C)cc(C)cc2C)CC1 (configuration not stated) | 3.0 | 0.8 | 9.6 | -41.9 | -11.8 | -19.1
Cc1ccc(C)c(NC(=O)C(=O)NCCc2csc3nc(-c4ccccc4C)nn23)c1 | 3.0 | x | x | x | x | 1.5
CCCCC(CC)C(=O)Nc1cc(C(=O)NCCC)ccc1N1CCC2(CC1)CC(c1ccccc1)=NO2 (configuration not stated) | 1.2 | -0.7 | -109.4* | -15.7 | -94.0* | 20.5
CCC(C)(C)C1CCC(NC(=O)c2ccc(S(=O)(=O)N3CCOCC3)cc2)CC1 (configuration not stated) | 2.1 | 80.4* | 2.8 | -3.8 | -6.2 | 20.3
Cc1ccc(S(=O)(=O)C(c2ccccc2)c2c(C)noc2C)cc1 (configuration not stated) | 1.2 | 28.5 | 15.8 | -9.9 | -5.7 | 3.0
O=C(c1ccc([N+](=O)[O-])cc1)N1CCN(C(=O)C2CCCCC2)CC1 | -0.4 | -2.6 | 0.3 | -1.7 | -71.1* | 1.8
Cc1cccc(OCC(=O)NCC(C)(C)N2CCOCC2)c1 | -0.4 | -0.9 | 13.9 | 2.2 | -153.1* | 42.5
OC(CNCc1ccco1)Cn1c2ccc(Br)cc2c2cc(Br)ccc21 (configuration not stated) | -0.3 | 0.1 | -97.9* | 9.1 | -100.2* | -13.4
CCN(C(=O)Cn1nc(Cc2cccnc2)c2ccccc2c1=O)c1cc(C)ccc1C | -0.3 | x | x | x | x | -16.7
CCN(Cc1ccccc1)C(=O)Cn1c(=O)n(-c2ccccc2)c(=O)c2c1c1cc(C)ccc1n2C | -0.4 | x | x | x | x | 2.2

Screening data as filed in PubChem.
